# According to PubChem BioAssay AID2284349 (EPA ToxCast):
# Results filed as inconclusive are left out. Calls of active or inactive are those of the source. How the source made its calls: active means hit-call score of the fitted dose curve at least 0.9, where 1 is the maximum; inconclusive means response in the unintended direction; inactive means score below 0.9.
# Biological target: frog Peroxisome Proliferator-activated Receptor-gamma (PPARg), pparg (gene 397769) (UniProt P37234)
# Assay: ATG_frPPARg_EcoTox2: Attagene TRANS-FACTORIAL EcoTox-2 HepG2 Assay for frog Peroxisome Proliferator-activated Receptor-gamma (PPARg)
# Description: ATG_EcoTox2 is a cell-based, multiplexed assay created by modifying the existing Attagene TRANS-FACTORIAL system to include a panel of nuclear receptors from some or all the following species: human (Homo sapiens), african clawed frog (Xenopus laevis), rainbow trout (Oncorhynchus mykiss), japanese medaka (Oryzias latipes), and zebrafish (Danio rerio). The ECOTOX2-FACTORIAL format uses HepG2, a human liver cell line, with measurements taken at 24 hours after chemical dosing in a 24-well plate. ATG_frPPARg_EcoTox2 is one of 29 assay components calculated in the ATG_EcoTox2 assay. It is designed to make measurements of mRNA induction, a form of inducible reporter, as detected with fluorescence intensity signals by Reverse transcription polymerase chain reaction (RT-PCR) and Capillary electrophoresis technology.The assay endpoint ATG_frPPARg_EcoTox2 was analyzed in the positive analysis fitting direction relative to DMSO as the negative control and baseline of activity. Using a type of inducible reporter, measures of mRNA for gain-of-signal activity can be used to understand the reporter gene at the transcription factor-level as they relate to the gene PPARg. Furthermore, this assay endpoint can be referred to as a primary readout, because this assay has produced multiple assay endpoints where this one serves a reporter gene function. To generalize the intended target to other relatable targets, this assay endpoint is annotated to the nuclear receptor intended target family, where the subfamily is non-steroidal.
# Human liver HepG2 cells are transiently transfected with multiple reporter transcription units (MRTUs) in 6-well plates using FuGene 6 reagent (Roche; 3 ml FuGene/1 mg DNA). The MRTU constructs are regulated by a cis-regulating element (promoter). Each RTU expresses a GAL4-UAS that regulates the transcription of a nearby target reporter gene sequence. A major difference between the CIS and TRANS system is that in CIS activities of endogenous TFs are measured, whereas the TRANS assay evaluates changes in activities of exogenous, chimeric NR-Gal4 proteins. […] At the end of 24 hour incubation, total RNA was isolated using TriZol reagent (Invitrogen). The isolated RNA is then reverse-transcribed using oligo(dT) primer and Mo-MLV reverse transcriptase (Invitrogen) with DNAse I (Ambion) treatment for 30 min. The one-tenth of the produced cDNA was amplified by PCR using Taq DNA polymerase (Invitrogen) and two reporter sequence-specific primers. The PCR products were fluorescently labeled by primer extension with 6-arboxyfluorescein (6-FAM) 5'-labeled reporter sequence-specific primer (2 min at 95 C, 20 s at 68 C and 10 min at 72 C) and these products were digested with 5U of HpaI (New England Biolabs) for 2h at 37 C. The fragments were purified using Qiaquick PCR columns (Qiagen), analyzed on an ABI 3130xL genetic analyzer (Applied Biosystems) with peak positions identified by using a set of X-rhodamine (ROX)-labeled MapMarker1000 molecular weight standards (BioVentures). The raw capillary electrophoresis data was processed using Attagraph software (Attagene).
# frog Peroxisome Proliferator-activated Receptor-gamma (PPARg), pparg (gene 397769), sequence (P37234 whole entry, looked up): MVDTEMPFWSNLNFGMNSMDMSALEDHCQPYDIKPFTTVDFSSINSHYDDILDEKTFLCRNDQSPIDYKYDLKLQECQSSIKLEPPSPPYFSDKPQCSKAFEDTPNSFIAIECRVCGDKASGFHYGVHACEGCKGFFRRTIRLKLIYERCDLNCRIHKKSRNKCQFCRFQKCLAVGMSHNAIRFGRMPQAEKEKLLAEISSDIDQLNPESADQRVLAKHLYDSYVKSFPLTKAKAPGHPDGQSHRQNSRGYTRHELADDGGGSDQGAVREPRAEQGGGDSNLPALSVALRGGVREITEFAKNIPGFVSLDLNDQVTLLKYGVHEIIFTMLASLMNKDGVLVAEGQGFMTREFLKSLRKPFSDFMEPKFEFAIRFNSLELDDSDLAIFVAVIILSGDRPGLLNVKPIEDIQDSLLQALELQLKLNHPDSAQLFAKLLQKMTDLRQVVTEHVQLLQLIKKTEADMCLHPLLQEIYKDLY
row,Structure (SMILES),outcome
1,Cc1cccc(Nc2cc(Cl)nc(SCC(=O)O)n2)c1C,inactive
2,C=C(c1ccc(C(=O)O)cc1)c1cc2c(cc1C)C(C)(C)CCC2(C)C,inactive
3,Cc1ccc(C)c(OCCCC(C)(C)C(=O)O)c1,inactive
4,CC(C)(Oc1ccc(Cl)cc1)C(=O)O,inactive
5,CC(C)(Oc1ccc(CCNC(=O)c2ccc(Cl)cc2)cc1)C(=O)O,inactive
6,CC(C)OC(=O)C(C)(C)Oc1ccc(C(=O)c2ccc(Cl)cc2)cc1,inactive
7,CC(c1cc2ccccc2s1)N(O)C(N)=O (stereo not drawn),inactive
8,C[C@@H]1C[C@H]2[C@@H]3CCC4=CC(=O)C=C[C@]4(C)[C@@]3(F)[C@@H](O)C[C@]2(C)[C@@]1(O)C(=O)COP(=O)(O)O,inactive
